High-throughput results from PubChem.
Gal4-VP16 FLuc: counter-screen for ROR gamma inhibitors: Gal4-VP16 reporter. Potency, µM (highest dose often 53.6 µM), usual class: inhibitors. hit rate 3.5% among 310,000. Drosophila S2 Gal4-VP16 UAS-luciferase, luminescence, 20 h;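 note: Gal4-VP16 expression switched on by copper sulfate through the metallothionein promoter; nearly all actives have a fitted effect of over 50% in size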
RORgamma inh: inhibitors of mouse ROR gamma transcriptional activity | P51450 | Drosophila S2 Gal4-RORgamma UAS-luciferase reporter, 20 h | Potency, µM (doses to about 53.6 µM), hits mostly inhibitors | hit rate 5.4% among 310,000 | AID 2551; note: nearly all actives have a fitted effect of over 60% in size
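ROR gamma transcriptional activity was tracked as Gal4-UAS luciferase output in stably transfected Drosophila Schneider cells, with compound added 1 hr before 700 uM copper sulfate induction and a 20 hr ambient-temperature incubation.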
ERG Ets-DNA blk: blocks human ERG Ets domain binding to DNA; P11308; fluorescence polarization, His-ERG Ets domain / labelled DNA; Potency, µM (titrated, usually from 76.9 µM), usual class: inhibitors; hit rate 0.028% among 370,000; AID 624246; active = well fitted inhibition curve with a large enough effect in the polarisation, with a control signal flat; inconclusive = small, poorly fitted or top-dose-only effect, or effect the other way, or a change in a side signal; inactive = no such curve, though single readings can be large or run the other way; the % refers to the polarisation;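 note: polarization taken with two DNA probes labelled with fluorescein and Texas red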
Target sequence (P11308 whole entry, looked up, the tested form may be a part): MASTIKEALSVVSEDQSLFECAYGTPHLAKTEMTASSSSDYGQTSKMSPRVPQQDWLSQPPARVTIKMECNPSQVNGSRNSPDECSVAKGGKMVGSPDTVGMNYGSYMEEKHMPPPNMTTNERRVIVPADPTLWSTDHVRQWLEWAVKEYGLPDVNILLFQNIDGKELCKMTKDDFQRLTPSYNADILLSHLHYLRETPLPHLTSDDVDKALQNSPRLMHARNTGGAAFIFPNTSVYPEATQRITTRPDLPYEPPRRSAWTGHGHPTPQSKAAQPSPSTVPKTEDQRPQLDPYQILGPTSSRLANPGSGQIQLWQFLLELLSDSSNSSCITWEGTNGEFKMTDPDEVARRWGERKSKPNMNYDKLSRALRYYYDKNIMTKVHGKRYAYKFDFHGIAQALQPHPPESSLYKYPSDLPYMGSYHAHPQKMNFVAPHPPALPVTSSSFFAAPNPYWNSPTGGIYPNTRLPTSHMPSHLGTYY
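His-tagged ERG Ets domain (1 uM in the protein solution; 300mM KCl, 50mM Tris-HCl, 1mM EDTA, 1mM DTT, pH 7.5) received compound, then a probe mix of 5 nM fluorescein-DNA and 100nM Texas-615-DNA. Fluorescence polarization was read for both dyes.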
Integrin act MD: activates integrin-mediated alleviation for muscular dystrophy. Potency, µM (highest dose often 38.3 µM), hits mostly activators. hit rate 0.064% among 350,000. alpha7betagal myoblasts, beta-gal FDG fluorescence, 48 h; note: nearly all actives have a fitted effect of over 60% in size
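alpha7betagal+/- myoblasts (passage 13, 250/well) treated 48 h at 37C with compounds at 1:260 dilution of DMSO stock. Lysed, then beta-galactosidase activity read as FDG fluorescence (ex 480/em 540) after 30 min, with pre-read for autofluorescence.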
Giardia kill: kills Giardia lamblia; hit rate 0.15% among 340,000; Giardia lamblia trophozoite viability; activity change, % at 7.66 µM, hits read low; AID 540267; in the data active = activity change below about -80%; inconclusive = between about -30% and that limit;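 note: parasites exposed to compound for two days anaerobically before the ATP read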
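Killing of trophozoites was scored by loss of ATP luminescence after a 48 hrs anaerobic exposure to compounds at 37 deg C, using 100 cells per well.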
Each line names hits and unclear results; the compound was inactive in the other large screens. Shown is part of a subset that was picked to be rich in hits. Unless noted, calls come from the whole dose curve; as a rule, active = well fitted curve in the direction sought with a large enough effect; inconclusive = small, poorly fitted or top-dose-only effect, or another doubt; inactive = no such curve, though single readings can be large; an effect the other way counts as inactive or inconclusive.

O=C(NCC(=O)N(c1ccccc1)C(C(=O)NC1CCCCC1)c1cccnc1)c1ccco1 (centres undefined)	ERG Ets-DNA blk inconclusive
CC(=O)N1C2(C=CC1(C)C(=O)NCc1ccccn1)CCCCC2 (centres undefined)	Gal4-VP16 FLuc inconclusive, RORgamma inh 11µM (no result: ERG Ets-DNA blk, Integrin act MD, Giardia kill)
CCC(C(=O)N(C)Cc1ccccc1)n1nc(C)c2sc3ccccc3c2c1=O (centres undefined)	none (no result: Gal4-VP16 FLuc, RORgamma inh, Integrin act MD, Giardia kill)
CNC(=S)NNC(=O)COc1ccc(C)c(C)c1	Gal4-VP16 FLuc 7.1µM, RORgamma inh 6.3µM
CCOc1cccc(-c2cc(-c3n[nH]c(=S)n3CC)c3ccccc3n2)c1	Gal4-VP16 FLuc inconclusive, RORgamma inh 0.13µM
CCC1=NN2C(=N)/C(=C\c3cccn3-c3ccc(Cl)cc3)C(=O)N=C2S1	RORgamma inh inconclusive
COc1cccc(Nc2nc(CN3CCOCC3)nc3sc4c(c23)CCCC4)c1	Gal4-VP16 FLuc inconclusive, RORgamma inh 10µM
CCC(=O)NC(c1ccccc1OC)c1ccc2cccnc2c1O (centres undefined)	Gal4-VP16 FLuc 5µM, RORgamma inh 5µM
Cc1cccc(CCNS(=O)(=O)c2ccc3c(c2)NC(=O)CS3)c1	none
CCc1ccc(NC(=O)CC2C(=O)N(c3cccc(OC)c3)C(=O)N2Cc2ccco2)cc1 (centres undefined)	none (no result: Gal4-VP16 FLuc, RORgamma inh, Integrin act MD, Giardia kill)
Nc1nc(SCc2ccc(Cl)cc2)ns1	Gal4-VP16 FLuc 7.1µM, Giardia kill inconclusive
Cc1ccc(COc2ccsc2-c2n[nH]c(=S)n2C)cc1	Gal4-VP16 FLuc 7.08µM, RORgamma inh 2.82µM
CC(=O)c1cccc(NS(=O)(=O)c2ccc(N/C=C/C(=O)c3ccc(F)cc3)cc2)c1	Gal4-VP16 FLuc 4.5µM, RORgamma inh inconclusive
COc1ccc(CNCC(=O)Nc2cc(C)nn2-c2nc(C)cc(C)n2)cc1OC	none
O=C(/C=C/c1ccco1)NC(=S)Nc1ccccc1O	Gal4-VP16 FLuc inconclusive, RORgamma inh 11µM
CCOC(=O)c1sc2c(c1C)c(=O)n(Cc1ccccc1)c(=O)n2CCN(C)C	none
COc1cccc(NC(=O)CSc2nnc(-c3cc(C)n(-c4ccccc4)c3C)o2)c1	Gal4-VP16 FLuc 11.2µM, RORgamma inh 10µM
Clc1ccc(Nc2cc(-c3ccccc3)nc3ncnn23)cc1	none
Cc1cccc(OCCn2cc(/C=N/NC(=O)c3ccncc3)c3ccccc32)c1	Gal4-VP16 FLuc 5.6µM, RORgamma inh 4.5µM
Cc1ccc(N=c2oc3cc(O)ccc3cc2C(N)=O)cc1	Gal4-VP16 FLuc 0.89µM, RORgamma inh 0.89µM
CN(C)Cc1ccccc1-c1cc(NCc2cccs2)ncn1	none (no result: ERG Ets-DNA blk, Integrin act MD, Giardia kill)
COc1cccc(N2CCN(c3ncnc4onc(-c5ccc(Cl)cc5)c34)CC2)c1	none (no result: Gal4-VP16 FLuc, RORgamma inh, Integrin act MD, Giardia kill)
CCOC(=O)c1ccc(NC(=O)CSc2nnc(NC(=O)c3ccc(S(=O)(=O)N4CCOCC4)cc3)s2)cc1	none
CCOC(=O)Cc1csc(NC(=O)CSc2nnc(-c3ccc(F)cc3)o2)n1	Gal4-VP16 FLuc inconclusive, RORgamma inh 3.98µM (no result: ERG Ets-DNA blk)
O=C(/C=C/c1ccc(Cl)cc1)NC(=S)NN1CCCCC1c1cccnc1 (centres undefined)	Gal4-VP16 FLuc inconclusive, RORgamma inh 2µM (no result: ERG Ets-DNA blk, Integrin act MD, Giardia kill)
OC(CCCN1CCC(O)(c2ccc(Cl)cc2)CC1)c1ccc(F)cc1 (centres undefined)	none (no result: Integrin act MD)
CCOC(=O)c1[nH]c(C)c(C(=O)NCc2ccccc2Cl)c1C	none (no result: Gal4-VP16 FLuc, RORgamma inh, Integrin act MD, Giardia kill)
O=C(O)C1Nc2ccccc2C2C=CCC12 (centres undefined)	none (no result: Gal4-VP16 FLuc, RORgamma inh, ERG Ets-DNA blk, Integrin act MD)
CCN(CC)CC(=O)Nc1nc(-c2ccc(Cl)cc2)cs1	Gal4-VP16 FLuc 20µM, RORgamma inh 8.9µM
Cn1c(SCC(=O)NNC(=S)Nc2ccccc2)nnc1-c1ccccc1	Gal4-VP16 FLuc 1.41µM, RORgamma inh 0.891µM, Integrin act MD inconclusive
Cc1ccc(C)c(NC(=O)CN(C)C(=O)/C=C/c2ccco2)c1	none
Cc1nc2ccc(S(=O)(=O)c3ccc4nc(C)[nH]c4c3)cc2[nH]1	none
CCc1ccc(Nc2nnc(SCC(=O)Nc3cccnc3Cl)s2)cc1	Gal4-VP16 FLuc inconclusive, RORgamma inh 11µM
CC(C)c1cc(-c2n[nH]c(=S)n2Cc2ccccc2)cs1	Gal4-VP16 FLuc inconclusive, RORgamma inh 0.562µM
CCOCCCn1c(=S)[nH]c2ncccc2c1=O	Gal4-VP16 FLuc inconclusive, RORgamma inh 10µM
